{"source": "PubChem BioAssay AID720519", "about": "(National Center for Advancing Translational Sciences (NCATS), 2013)", "note": "Results filed as inconclusive are left out. A call without a number means that no potency is given here. Activity calls are given as the source filed them. The call rests on the fitted dose curve; in most records, active means well fitted activation curve with a large enough effect; inconclusive means small, poorly fitted or top-dose-only effect; inactive means flat fitted curve, though single readings scatter. Potency means the concentration at half of the fitted maximal effect.", "data": [{"assay": "qHTS for Inhibitors of Cell Surface uPA Generation: Confirmatory Assay for Cherry-picked Compounds", "conditions": "cell surface uPA activity generation, qHTS confirmation; series mostly up to 115 µM", "method_in_brief": "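RAW 264.7 cells at 4000/well, incubated overnight, then treated with compounds. After 24 h at 37 C, viability was read by ATPlite luminescence. An increase in signal indicates blocked uPA-dependent LF entry.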", "values": [{"molecule": "O=C(CNC(=O)N1CC(=O)Nc2ccccc21)Nc1cc(Cl)ccc1Cl", "Potency": "inactive"}, {"molecule": "COC(=O)COc1cc2ccccc2cc1C(=O)Nc1ccccc1", "Potency": "inactive"}, {"molecule": "CCN(c1ccc(OC)cc1)S(=O)(=O)c1ccc2c(c1)NC(=O)CS2", "Potency": "inactive"}, {"molecule": "Cc1nc([N+](=O)[O-])cn1CCCCN1C(=O)c2ccccc2C1=O", "Potency": "inactive"}, {"molecule": "CCS(=O)c1scc(-c2ccc(Cl)cc2)c1C#N", "note": "(configuration not stated)", "Potency": "inactive"}, {"molecule": "Cc1cc(=O)[nH]c2c(C)cc(S(=O)(=O)Nc3ccc(O)cc3)cc12", "Potency": "inactive"}, {"molecule": "COc1ccc(N(C(C)C(=O)NN=C2CCCC2)S(C)(=O)=O)cc1", "note": "(configuration not stated)", "Potency": "inactive"}, {"molecule": "C[C@]12CCC(O)CC1CCC1C2CC[C@]2(C)C(c3cc(C(F)(F)F)n[nH]3)CCC12", "note": "(some centres not stated)", "Potency": "inactive"}, {"molecule": "COc1ccc(C(C(=O)NC2CCCC2)N(C(=O)c2ccoc2C)c2ccc(C)c(C)c2)cc1", "note": "(configuration not stated)", "Potency": "inactive"}, {"molecule": "Cc1ccc(NC2CCCN(C(=O)Cc3nonc3C)C2)cc1C", "note": "(configuration not stated)", "Potency": "inactive"}, {"molecule": "N#Cc1ccccc1Sc1ccccc1C(=O)Nc1ccc(Br)cc1", "Potency": "inactive"}, {"molecule": "CCN(CC)S(=O)(=O)c1ccc(C(=O)Nc2cccc(C)c2)cc1", "Potency": "inactive"}, {"molecule": "O=C(COC(=O)c1cc([N+](=O)[O-])ccc1NCCO)NCc1cccs1", "Potency": "inactive"}, {"molecule": "C=CS(=O)(=O)c1ccc(Oc2ccc(S(=O)(=O)C=C)cc2)cc1", "Potency": "58.5 µM (active)"}, {"molecule": "COc1cc(C(=O)Nc2nnc(C)s2)cc(OC)c1OC", "Potency": "inactive"}, {"molecule": "COc1ccc2c(ccn2S(=O)(=O)c2ccccc2)c1", "Potency": "inactive"}, {"molecule": "CN(CCCNC(=O)Cn1cccc1C(=O)c1ccccc1)C1CCCCC1", "Potency": "inactive"}, {"molecule": "Oc1c(N=NC(=S)Nc2ccccc2F)c2ccccc2n1Cc1ccccc1Cl", "Potency": "inactive"}, {"molecule": "CCn1c2ccccc2c2n[nH]c(=S)nc21", "Potency": "inactive"}, {"molecule": "CN(Cc1ccc(C(C)(C)C)cc1)C(=O)Cc1ccc(S(=O)(=O)N2CCOCC2)s1", "Potency": "inactive"}, {"molecule": "CC(C)CCN1C(=O)c2ccc(-c3nc4ccccc4c(=O)o3)cc2C1=O", "Potency": "inactive"}, {"molecule": "O=C(NCc1ccccn1)C1CCN(C(=O)c2cc3sccc3n2Cc2ccc(F)cc2)CC1", "Potency": "inactive"}]}]}
